# The full list was thinned out, with hits kept by preference.
# ALOX12 inh: Primary qHTS assay for inhibitors of human arachidonate 12S-lipoxygenase (ALOX12): Round 2; purified 12hLO, xylenol orange hydroperoxide absorbance; Potency, µM (highest dose often 108 µM), usual class: inhibitors; 580,000 compounds, 1.1% hits
# Target sequence (P18054 whole entry, looked up): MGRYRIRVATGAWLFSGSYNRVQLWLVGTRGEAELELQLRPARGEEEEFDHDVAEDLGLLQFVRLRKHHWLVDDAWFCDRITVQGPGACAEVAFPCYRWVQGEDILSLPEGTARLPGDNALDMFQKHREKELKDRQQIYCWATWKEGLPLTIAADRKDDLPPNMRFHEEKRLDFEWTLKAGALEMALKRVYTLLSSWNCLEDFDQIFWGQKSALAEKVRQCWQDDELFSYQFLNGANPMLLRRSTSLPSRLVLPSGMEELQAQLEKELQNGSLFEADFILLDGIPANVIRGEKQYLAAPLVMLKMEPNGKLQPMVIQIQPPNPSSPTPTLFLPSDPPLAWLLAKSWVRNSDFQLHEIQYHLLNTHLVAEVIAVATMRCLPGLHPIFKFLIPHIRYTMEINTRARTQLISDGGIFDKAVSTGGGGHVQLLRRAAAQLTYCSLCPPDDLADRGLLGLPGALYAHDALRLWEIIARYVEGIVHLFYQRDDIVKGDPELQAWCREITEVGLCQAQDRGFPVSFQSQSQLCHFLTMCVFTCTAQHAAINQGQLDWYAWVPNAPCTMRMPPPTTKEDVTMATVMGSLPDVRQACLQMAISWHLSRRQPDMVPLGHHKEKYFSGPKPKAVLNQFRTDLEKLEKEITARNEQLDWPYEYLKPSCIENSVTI
#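 Purified human 12hLO (150 nM final) in 25 mM Hepes, 0.01% Triton X-100, pH 7.0 was preincubated 15 min at room temperature with compound. Then 40 uM arachidonic acid was added, 30 min. Hydroperoxide was read by Fe-XO absorbance ratio 573/405 nm.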
# VDR inh: Inhibitors of the vitamin D receptor (VDR): qHTS; Potency, µM, hits mostly inhibitors; Vitamin D3 receptor (Homo sapiens), P11473; VDR-SRC2-3 peptide fluorescence polarization, 2 h; 400,000 compounds, 0.93% hits
#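 Fluorescence polarization assay of small-molecule disruption of VDR binding to coregulator peptide SRC2-3. Compounds and controls pin-transferred, then read after 2 h incubation at ambient room temperature.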
# Glioma ERSR ind: qHTS for Inducers of the Endoplasmic Reticulum Stress Response (ERSR) in Human Glioma: qHTS. U87-MG GRP78 promoter luciferase reporter, 16 h. Potency, µM, usual class: activators. 420,000 compounds, 0.02% hits. AID 602332, 2012; note: series mostly up to about 76 µM; nearly all actives have a fitted effect of over 35% in size
#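 Stably transfected U87-MG glioma cells carrying a GRP78-based luciferase sensor; 16 h compound incubation. Luminescence end-point read 10 min after Bright-Glo addition at room temperature.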
# Sfp PPTase inh: qHTS Assay for Inhibitors of Bacillus subtilis Sfp phosphopantetheinyl transferase (PPTase); 4'-phosphopantetheinyl transferase ffp (Bacillus subtilis), Q9F4F7; Biochemical Sfp PPTase activity, qHTS; Potency, µM, hits mostly inhibitors; 310,000 compounds, 3.5% hits; AID 1490, 2009;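 note: the enzyme is Sfp with the accession as filed and its product quenches rhodamine fluorescence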
#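 Buffer: 50 mM Hepes-Na pH 7.6, 10 mM MgCl2, 0.01% Nonidet P-40, 0.01% BSA. Enzyme 15 nM, pre-exposed to compound 15 min; substrates then added and fluorescence change tracked over 30 min.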
# G9a block: qHTS Assay for Inhibitors of Histone Lysine Methyltransferase G9a. G9a H3K9 monomethylation, AlphaScreen, 2 h. Potency, µM (top dose mostly 102 µM), actives largely listed as inhibitors. 350,000 compounds, 8.8% hits; note: nearly all actives have a fitted effect of over 75% in size
#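 Signal arises when biotinylated H3K9 peptide, once monomethylated, bridges streptavidin donor and antibody-captured acceptor beads. Enzyme at 20 nM was preincubated 15 min with test compounds; peptide 500 nM and SAM 20 uM then reacted for 2 h.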
# A number is an active result; - = inactive; ? = inconclusive; . = no result shown; ! = not active in a repeat; [ ] = remark or other dose. Calls come from the whole dose curve; as a rule, active = well fitted curve in the direction sought with a large enough effect; inconclusive = small, poorly fitted or top-dose-only effect, or another doubt; inactive = no such curve, though single readings can be large; an effect the other way counts as inactive or inconclusive.
SMILES,ALOX12 inh,VDR inh,Glioma ERSR ind,Sfp PPTase inh,G9a block
C=CCN(CC=C)CCCOc1ccc(C)cc1OC,?,-,-,-,25µM
CC(=O)c1ccc(S(=O)(=O)N(C)CC(=O)Nc2ccc(C)cc2)cc1,-,-,-,.,-
O=C(NCc1ccco1)c1cc(-c2cccs2)nc2ccccc12,?,-,-,-,-
CN(C)c1ccc(NC(=S)N[C@H]2CO[C@H]3[C@@H]2OC[C@H]3OC(=O)Nc2cccc3ccccc23)cc1,-,.,.,.,.
O=C1Nc2ccccc2CC12CCN2[S+](=O)([O-])c1cccs1 (configuration not stated),-,.,.,.,.
CCCCCCCCCCCCCCCC(=O)NC(C)C(=O)O (configuration not stated),.,-,.,-,.
Cc1cccc(NC(=O)CNC(=O)c2cc(C3CC3)nn2-c2ccccc2)c1C,-,-,-,.,50µM
NCCSCc1ccco1,-,.,.,.,.
CCN1CCN(c2ccc(NC(=O)c3ccco3)cc2)CC1,-,-,-,-,.
Cn1nnnc1SCC(=O)c1cccs1,-,?,-,45µM,?
COc1ccc(NC(=O)Nc2nnc(C)s2)cc1,-,-,-,.,-
COCCc1noc([C@@H]2CN(Cc3ccc(C(C)C)cc3)C[C@H]2CO)n1,-,.,.,.,.
O=C(c1ccccc1)N1CCn2c(nn(-c3cccc(Cl)c3)c2=O)C1,-[6.33 µM],.,.,.,.
COC(=O)C1=C(C)N(Cc2ccccc2)C(=S)NC1c1ccc(Cl)cc1 (configuration not stated),35µM,.,.,.,.
Cn1nccc1C(=O)N1CCCC(N2CCN(c3cccc(C(F)(F)F)c3)CC2)C1 (configuration not stated),-,.,.,-,?
O=Cc1ccc(-c2ccc(Br)cc2Br)o1,-,.,.,.,.
Cc1c(C(=O)N(C)C)sc2nc(-c3ccccn3)[nH]c(=O)c12,-,-,-,89.1µM,?
Oc1cc2ccccc2cc1-c1n[nH]c(=S)n1Cc1ccco1,39.8µM,-,-,22.4µM,1.58µM
CC(C)(C)c1ccc(NC(=O)C2=CN3CCS(=O)(=O)N=C3C=C2)cc1,-,-,-,.,7.1µM
O=C(O)CCCC(=O)N1N=C(c2ccsc2)CC1c1ccc(F)cc1 (configuration not stated),-,.,.,.,.
O=c1c(C(c2ccccc2)c2c(O)nc3n(c2=O)CCCS3)c(O)nc2n1CCCS2,-,-,-,-,-[0.501 µM]
CC(=O)Nc1ccc(-c2csc(NNC(=O)c3ccc(C)cc3)n2)cc1,-,-,-,7.9µM,?
COc1ccc(N=C/C=C2\C=C(c3ccccc3)OC(C)(C)O2)cc1,-,-,-,79.4µM,12.6µM
Cc1ccc(S(=O)(=O)NC(CC(N)=O)C(=O)O)cc1 (configuration not stated),?,-,-,-,15.8µM
CCC(=O)c1ccc2c(c1)N(CCCN(C)C)c1ccccc1S2,?,-,-,-,14µM!
SMILES,ALOX12 inh,VDR inh,Glioma ERSR ind,Sfp PPTase inh,G9a block
O=C1C(=O)N(CCCO)C(c2ccc(Br)cc2)/C1=C(\O)c1ccc(Br)cc1 (configuration not stated),35µM,-,-,-,?
Cc1ccccc1OCc1ccc(-c2nc(C#N)c(NCc3cccnc3)o2)o1,-,-,-,.,11µM
C/C(=N\Nc1ccccc1)c1cccc([N+](=O)[O-])c1,6.31µM,.,.,.,.
O=C1C(Cl)=C(NCC2CCCO2)C(=O)N1c1ccccc1 (configuration not stated),-,-,-,-,?
O=[N+]([O-])c1ccc(N2N=C(c3ccccc3)CC2c2ccccc2O)cc1 (configuration not stated),25.1µM,.,.,?,?
Cn1c(=O)[nH]c(=O)c2c1nc(N1CCN(CC(N)=O)CC1)n2Cc1ccc(Cl)cc1Cl,-,.,.,.,.
Cc1cc(/C=N/n2cnnc2)c(O)c([N+](=O)[O-])c1,-,-,-,-,-
CCn1nc(C(=O)Nc2nc(-c3ccccn3)cs2)c2ccccc2c1=O,-,-,-,.,-[12.7 µM]
COc1ccc(-n2c(Cc3cc(=O)[nH]c(=O)[nH]3)nnc2SCC(=O)NC2CCCC2)cc1,?,-,-,-,?
CCCCOc1ccc(-c2csc(N)n2)cc1[N+](=O)[O-],-,-,-,39.8µM,8.91µM
N#C/C(=C\c1ccc(Cl)s1)C(=O)NC1CC1,-,.,.,.,.
CC(C)(C)NC(=O)c1nn(-c2ccccc2)c(=O)c2ccccc12,-,.,.,.,.
CC(C)CCOc1cccc(C2c3c(oc4ccccc4c3=O)C(=O)N2CCCN2CCOCC2)c1 (configuration not stated),-,-,-,.,.
O=c1[nH]c(CSc2ccc(F)c(Cl)c2)nc2ccsc12,-,.,.,.,.
Cc1nn(CC(=O)OC(C)C(=O)Nc2ccccc2[N+](=O)[O-])c(C)c1[N+](=O)[O-] (configuration not stated),-,-,-,-,79µM
O=C(O)c1cccc(NC(=S)NC(=O)c2ccc3ccccc3c2)c1,?,-,-,-,56µM
O=C(Nc1nc(-c2ccccn2)cs1)C1COc2ccccc2O1 (configuration not stated),-,-,-,-,-
Cc1ccc(Nc2nc(-c3sc(N)nc3C)cs2)cc1,?,79µM,-,?,.
Nc1nnc(SCC(=O)OCC(=O)c2ccccc2Br)s1,-,-,-,-,39.8µM
O=C(NC1CCCc2c1[nH]c1ccccc21)c1n[nH]c2c1CCCC2 (configuration not stated),22µM,.,.,.,.
COC1CCCCC1Nc1ccc(C)c(C)c1 (configuration not stated),-,-,-,-,2µM
CN(C)c1ccc(CN(CC2CCCO2)C(=O)c2ccc(Br)cc2)cc1 (configuration not stated),-,-,-,.,14µM
CC(/C=N/NC(=O)Cn1cnc2c1c(=O)n(C)c(=O)n2C)=C\c1ccco1,-,-,-,40µM,.
COC(=O)C(C)(N)Cc1ccc(O)cc1 (configuration not stated),-,-,-,.,25µM!
C=CCn1cn[nH]c1=S,-,-,-,?,13µM
SMILES,ALOX12 inh,VDR inh,Glioma ERSR ind,Sfp PPTase inh,G9a block
O=c1c2ccccc2c(-c2ccccc2)nn1Cc1nc(-c2ccc(Br)cc2)no1,-,.,.,.,.
CCN(CC)c1ccc(NC(=O)CCN2C(=O)c3ccccc3S2(=O)=O)c(C)c1,-,-,-,.,8.91µM
CC(C)C(=O)N1N=C(c2cccs2)CC1c1ccc2nccnc2c1 (configuration not stated),-,.,.,.,.
CCC(C)NC(=O)CCNC(=O)Cc1c(C)nc2nc(N)nn2c1C (configuration not stated),-,.,.,.,.
Cc1ncoc1C(=O)Nc1ncc([N+](=O)[O-])s1,?,89.1µM,-,-,4.47µM
COc1cccc(N2CCN(C(=O)c3cccc(NC(=O)c4nsc5ccccc45)c3)CC2)c1,-,-,-,.,-
CCCS(=O)(=O)c1c(S(=O)(=O)CCC)c2c(N)cccn2c1C(=O)c1ccc(Br)cc1,6.3µM,-,-,-,11µM
Cc1noc(CN(C)CC2COc3ccccc3O2)n1 (configuration not stated),-,.,.,.,.
